Screening results as filed in PubChem BioAssay.
Mtb hypoxia rep – PubChem AID 1159583. fluorescence inhibition, % (concentration not given with the values). M. tuberculosis hypoxia-regulated fluorescent reporter, fluorescence. actives 0.1% (n = 300,000); in the data active = fluorescence inhibition mostly above about 23%, no sharp cut-off; inactive = mostly below about 17%
Mtb bLac sens – beta-lactam sensitization of Mtb H37Rv, H37Rv | M. tuberculosis H37Rv growth with meropenem, percent inhibition | inhibition, % at 25 µM | actives 0.27% (n = 330,000); call rule not given here;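 also: growth measured after seven days incubation then overnight dye step; 0% = bacteria only wells and 100% = bacteria with antibiotic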
GDH-TPI counter-1 – GDH-TPI coupling enzyme inhibitors, primary screen, artefact control for M. tuberculosis FBA inhibitor project, biochemical, absorbance, full deck | GDH-TPI coupled enzyme counterscreen, NADH absorbance | inhibition, % at 4.8 µM | actives 1.2% (n = 360,000) | AID 588335, 2011; in the data active = inhibition above about 30%;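 also: 0% = DMSO wells and 100% = wells lacking the enzyme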
DUSP3 inh – VHR1 phosphatase inhibitors, primary screen, biochemical, absorbance, uHTS. actives 0.52% (n = 290,000). inhibition, % at 13.3 µM. recombinant VHR phosphatase, pNPP absorbance. AID 1654, 2009. Dual specificity protein phosphatase 3 (Homo sapiens), P51452; in the data active = inhibition above about 50%
Target sequence (P51452 whole entry, looked up): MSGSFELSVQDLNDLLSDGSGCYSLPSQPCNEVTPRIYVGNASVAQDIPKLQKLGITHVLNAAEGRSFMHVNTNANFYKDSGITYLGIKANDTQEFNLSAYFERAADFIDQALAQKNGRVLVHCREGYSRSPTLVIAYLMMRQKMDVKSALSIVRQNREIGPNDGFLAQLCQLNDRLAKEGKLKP
Mtb FBA inh – Mtb FBA enzyme inhibitors, primary screen, biochemical, fluorescence, strain H37Rv; Fructose-bisphosphate aldolase (Mycobacterium tuberculosis (strain ATCC 25618 / H37Rv)), …; actives 2.3% (n = 360,000); purified M. tuberculosis FBA, fluorescence read-out; inhibition, % at 1 µM; AID 588726, 2011;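 also: 0% = vehicle and 100% = reference inhibitor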
Mtb FBA inh conf – M. tuberculosis aldolase blockers, biochemical, fluorescence, strain H37Rv, confirmation. actives 78% (n = 5,600). shares compounds with Mtb FBA inh. inhibition, % at 1 µM. purified M. tuberculosis FBA, fluorescence read-out;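 also: 0% = vehicle wells and 100% = reference inhibitor wells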
GDH-TPI counter-2 – GDH-TPI coupling enzyme inhibitors, artefact control for M. tuberculosis FBA inhibitor project, biochemical, fluorescence, high throughput; shares compounds with Mtb FBA inh; GDH-TPI coupled enzyme counterscreen; inhibition, % at 1 µM; actives 81% (n = 5,600); in the data active = inhibition above about 10%
* = called active by the depositor; ? = inconclusive; nt = no result shown; + = active, no number. Only some compounds are listed: those with a hit (about 3.6% of all), similar ones and a draw of the others. Rule as the data show it, unless noted: active = inhibition above about 27%; inactive = the rest.

SMILES | Mtb hypoxia rep | Mtb bLac sens | GDH-TPI counter-1 | DUSP3 inh | Mtb FBA inh | Mtb FBA inh conf | GDH-TPI counter-2
COc1ccc(S(=O)(=O)NN=C(C)c2ccco2)cc1 | 1.5 | nt | nt | nt | nt | nt | nt
Oc1ccc(-c2nc3ccccc3s2)cc1 | 4.6 | 81.8 | 12.1 | 22.8 | 94.4* | 75.4* | 63.2*
C(=NN=Cc1cccs1)c1cccs1 | 13.5 | nt | nt | nt | nt | nt | nt
CCN(CC)CCCNc1nc(C)cc(COC)c1C#N | 13.3 | -9.2 | 5.7 | -7.5 | 75.8* | 114.4* | 102.6*
N#Cc1c(-c2ccc(F)cc2)cc(-c2cccnc2)nc1N | nt | ? | -17.3 | 5.7 | 24.3 | nt | nt
O=c1cc(-c2ccccc2)c2cc(Cl)c(O)c(CN3CCOCC3)c2o1 | -0.6 | 0.5 | 7.2 | 17.2 | 8.6 | nt | nt
CC(Oc1ccc2c3c(c(=O)oc2c1)CCCC3)C(=O)NCc1ccncc1 (stereo not given) | 15.5 | 4.8 | -5.6 | -10.2 | 51.3* | 6.9 | -3.3
Cc1cc(C=C2C(=O)NC(=O)N(c3ccc(F)cc3)C2=O)c(C)n1-c1ccc(C(=O)O)cc1 | 3.1 | nt | nt | nt | nt | nt | nt
CN(C)c1ccc(C=NNC(=O)c2cccc3cc[nH]c23)cc1 | -3.5 | nt | nt | nt | nt | nt | nt
Cn1ccc2c(-c3ccc(C(F)(F)F)cc3)cc3c(c21)C1CCC3C1 (stereo not given) | nt | nt | nt | nt | 34.5* | 56.0* | 47.0*
O=C(NCC1CCCO1)C1c2ccccc2C(=O)N1C1CCCCCC1 (stereo not given) | 4.3 | -3.4 | -12.0 | 2.3 | 41.4* | 111.6* | 97.2*
CCOC(=O)CN1N=C(c2ccc(C)cc2)CCC1=O | 10.0 | -3.5 | 2.1 | 48.7 | -0.2 | nt | nt
Cn1ccc2c(-c3ccc(CO)cc3)cc3c(c21)C1CCC3C1 (stereo not given) | nt | nt | nt | nt | 81.5* | + | +
CC(C(=O)CC(=O)OC(C)(C)C)C(O)c1ccc(C(F)(F)F)cc1 (stereo not given) | -2.6 | nt | nt | nt | nt | nt | nt
CC(C)NC(=S)N(C)C1(c2ccccc2Cl)CCCCC1=O (stereo not given) | 6.9 | -0.2 | -4.8 | 1.9 | 0.4 | nt | nt
Cc1ccc(C=Nn2c(-c3ccncc3)n[nH]c2=S)cc1 | 2.4 | nt | nt | nt | nt | nt | nt
Cc1ccc(NC(=O)Cn2c(=O)c(C)nc3ccccc32)cc1 | -0.4 | -4.4 | -1.9 | 10.6 | 2.1 | nt | nt
ON=C1CCCCc2sccc21 | -2.9 | nt | nt | nt | nt | nt | nt
CCCCNC(=O)c1c(N)n(Cc2ccc3c(c2)OCO3)c2nc3ccccc3nc12 | 1.1 | 11.5 | 17.6 | 10.3 | 29.5* | 65.1* | 55.5*
N#Cc1c(N2CCCCC2)nc(N)c2c(N)nc3c(c12)CC(c1ccccc1)O3 (stereo not given) | nt | 17.3 | 16.1 | 27.3 | 29.8* | 121.8* | 102.4*
COc1ccc2oc(C(=O)OCC(=O)NC3CCCCC3)c(C)c2c1 | 9.8 | -10.1 | 10.2 | nt | 39.0* | 89.8* | 78.3*
COc1ccc(CNC(=O)C2(C)Cc3c(-c4ccc5c(c4)OCO5)ccnc3O2)cc1OC (stereo not given) | nt | nt | 3.5 | nt | 33.1* | 113.8* | 83.6*
CN(C)CCNc1oc(-c2cccc(Cl)c2)nc1C#N | 6.3 | 5.3 | 1.3 | 51.2* | 56.9* | 19.8 | 11.1*
Cc1ccc2nc(C)c(C(=O)NN=Cc3ccc(N4CCOCC4)cc3)cc2c1 | 15.0 | nt | nt | nt | nt | nt | nt
CCOC(=O)CCc1c(C)c2ccc(OCc3ccc([N+](=O)[O-])cc3)cc2oc1=O | 1.9 | 0.5 | 1.6 | 22.6 | 7.5 | nt | nt
CC(C)c1ccc(C2NC(=O)NC3=C2CCc2ccccc23)cc1 (stereo not given) | 6.5 | 16.6 | 4.1 | 16.1 | 31.6* | 62.7* | 34.8*
CCCc1cc(=O)oc2cc(C)cc(OCC(=O)Nc3ccc(CN4CCOCC4)cc3)c12 | -5.5 | 1.6 | 10.0 | 3.7 | 43.5* | 1.7 | -4.9
CC(c1ccccc1)N1CCn2c(nc3cc(NC(=O)NC4CCCCC4)ccc32)C1 (stereo not given) | 2.2 | 0.3 | 1.9 | 89.8 | 56.9* | 55.8* | 52.2*
Cn1c(=O)c2nc(-c3ccccc3)oc2c2ccccc21 | 15.2 | 51.6 | 9.3 | -4.1 | 99.1* | 91.2* | 59.7*
Nc1c(Cl)c(Cl)nc(C(=O)NN=Cc2ccco2)c1Cl | 0.8 | nt | nt | nt | nt | nt | nt
